Measurements taken from the supplement of paper PMC4237247.

test system: HeLa; assay: percent cells in G1/S phase; higher = more G1/S content; settings: 10 µM; 20 h; hit class: G2/M-phase inhibitor
Experimental: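 HTS of 79,827 drug-like compounds at 10 uM. HeLa cells in 384-well plates were treated for 20 h, fixed, stained with Vybrant DyeCycle Green and scanned on an Acumen eX3 cytometer to give per-well cell cycle profiles. Only G2/M hits (>=67% G2/M) are listed.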

SMILES	percent cells in G1/S phase [%]
COc1ccccc1NC1=CC(=O)CC(c2ccccc2)C1 (centres undefined)	21.6
COc1cc(NS(=O)(=O)c2ccc(NC(C)=O)cc2)c(OC)cc1Cl	23.2
COC(=O)Nc1nc2cc(Sc3ccccc3)ccc2[nH]1 [Fenbendazole]	26.3
COc1cc(-c2onc3ccc(Cl)cc23)cc(OC)c1OC	15.6
CCN(CC)CCN1C(=O)C(=O)C(=C(O)c2ccccc2)C1c1ccccc1F (centres undefined)	20.9
O=C(CSc1nc2ccc([N+](=O)[O-])cc2s1)c1ccc(Cl)cc1	22.6
O=C(O)c1ccccc1SC1CC(=O)N(c2ccc(Br)cc2)C1=O (centres undefined)	17.9
COC(=O)Nc1nc2cc(C(=O)c3ccccc3)ccc2[nH]1 [Mebendazole]	22.1
COC(=O)Nc1nc2ccc(SC(C)C)cc2[nH]1 [Methiazole]	19.6
O=c1[nH]c(/C=C/c2ccccc2F)nc2ccccc12	19.2
COc1ccc(/C=C/c2ccc3cccc(O)c3n2)cc1C	22.4
O=c1[nH]c(/C=C/c2ccccc2)nc2ccccc12	24.1
CC(=O)Nc1ccc(Nc2nc(-c3c(C)nc4ccccn34)cs2)cc1	14.3
CC(=O)O[C@H]1C(=O)[C@@]2(C)[C@H]([C@H](OC(=O)c3ccccc3)[C@]3(O)C[C@H](OC(=O)[C@H](O)[C@@H](NC(=O)c4ccccc4)c4ccccc4)C(C)=C1C3(C)C)[C@]1(OC(C)=O)CO[C@@H]1C[C@@H]2O [Paclitaxel]	16.5
